The supplement of paper PMC6555819

How the values were obtained:
Test in all cases: PBM binding z-score (relative to random genomic background probes); higher = stronger binding; sequences stand for … in GC…GCGATTGACAGCGTAGAATGAAGG
[1] = test system: FXR:RXRa (NR concentration 270 nM, RXRa partner concentration 90 nM)
Procedure, shortened: (§1)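 Custom Agilent 4×180K protein-binding microarrays carried double-stranded probes, each with a 34-nt variable region. These regions held direct-repeat seeds, single-nucleotide variants, half-site ablations and random human genomic background sequences. Ligand-free nuclear receptor dimers were incubated on the arrays for 1 h, antibodies against each partner (one per run) detected binding, and scanned fluorescence was regression-normalized. Binding z-scores take the random background probes as reference.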

[2] = test system: LXRa:RXRa (NR concentration 270 nM, RXRa partner concentration 90 nM)
Procedure, shortened: as §1

[3] = test system: LXRa homodimer (NR concentration 270 nM)
Procedure, shortened: as §1

[4] = test system: LXRb:RXRa (NR concentration 270 nM, RXRa partner concentration 90 nM)
Procedure, shortened: as §1

[5] = test system: LXRb homodimer (NR concentration 270 nM)
Procedure, shortened: as §1

[6] = test system: PPARa:RXRa (NR concentration 270 nM, RXRa partner concentration 90 nM)
Procedure, shortened: as §1

[7] = test system: PPARg:RXRa (NR concentration 180 nM, RXRa partner concentration 90 nM)
Procedure, shortened: as §1

[8] = test system: PPARg:RXRa 270nM:90nM, anti-RXR (NR concentration 270 nM, RXRa partner concentration 90 nM)
Procedure, shortened: as §1

[9] = test system: PPARg:RXRa 30nM:10nM, anti-RXR (NR concentration 30 nM, RXRa partner concentration 10 nM)
Procedure, shortened: as §1

[10] = test system: PPARg:RXRa 90nM:30nM, anti-RXR (NR concentration 90 nM, RXRa partner concentration 30 nM)
Procedure, shortened: as §1

Row | Sequence | PBM binding z-score [1] | PBM binding z-score [2] | PBM binding z-score [3] | PBM binding z-score [4] | PBM binding z-score [5] | PBM binding z-score [6] | PBM binding z-score [7] | PBM binding z-score [8] | PBM binding z-score [9] | PBM binding z-score [10]
1 | CGTCAAAGTTTAACTAAGGTAACGTAAAGCACGC | 1.47 | 2.68 | 0.251 | 0.825 | 0.249 | 1.15 | 0.797 | 1.22 | 0.174 | 0.65
2 | CCTGCTAGGTCAGTGGTCAGCTAAAGCAGCTCGC | 0.953 | 0.472 | -0.482 | 0.299 | -0.638 | 1.39 | 1.53 | 2.58 | 0.178 | 1.59
3 | ATCTAAAGGTCGAGGTGAGTATAGAGAAAGGGAA | 4.67 | 4.45 | 0.751 | 3.06 | 1.17 | 4.61 | 3.83 | 4.02 | 1.72 | 3.16
4 | ATATGTCGGTTACATCCGGGTCATTCAGGCTATG | 1.65 | 2.86 | 1.27 | 1.92 | 0.559 | 2.79 | 1.55 | 1.48 | 0.573 | 1.09
5 | CCGAATAGGTTATGGGGCATTCAGGCAACGGTGA | 0.575 | 0.686 | -0.0267 | 1.02 | -0.297 | 2.16 | 1.97 | 3.14 | 0.896 | 2.04
6 | AGAACGAGGGCACGTTGAGTTGATAGCAGAGTAG | 0.758 | 0.705 | -0.372 | 0.249 | -0.789 | 2.23 | 2.19 | 1.42 | 0.235 | 0.958
7 | TCTAGTGGGTCACGGAGGTCACACACGACGGGTA | 6.17 | 5.14 | 2.85 | 4.62 | 0.568 | 5.74 | 9.39 | 7.63 | 5.61 | 7.51
8 | CCTTACGGGTCACTCGAGGTTATAGCATCGGAGT | 5.2 | 7.76 | 3.19 | 5.72 | -0.178 | 5.01 | 4.03 | 4.33 | 1.41 | 3.01
9 | TCGAGTAGGTTGGTCGGGGCATTCAGCCAACATA | 0.0024 | -0.387 | -0.443 | -0.0412 | -0.299 | 0.0379 | -0.696 | 0.116 | 0.981 | 0.513
10 | TAGCCTAGGTCATGGGTCAGTATACCACGCGAAC | 5.1 | 4 | 0.898 | 3.62 | 0.339 | 4.77 | 6.78 | 5.95 | 3.9 | 6.14
11 | CCTACCGGGCCACGAAAGGTCATTGATTCAGTGA | 3.59 | 5.17 | 5.04 | 4.36 | 0.399 | 4.26 | 1.96 | 2.98 | 0.636 | 1.92
12 | CGTCAGAGTTCAACTAAGGTAACGTAAAGCACGC | 6.8 | 5.7 | 3.39 | 3.95 | 1.39 | 4.78 | 3.46 | 3.98 | 1.19 | 2.53
13 | CCGACTGGGGCAGAAAGGTTACCATTCCATCCGG | 0.282 | 0.271 | -0.165 | 0.84 | -1.08 | 1.93 | 1.48 | 2.66 | 0.414 | 2.13
14 | GCTATCAGTTGAAAGGGCAACCGAATGATTCTCG | 0.0237 | 0.591 | 0.000257 | 0.46 | -0.626 | 1.99 | 1.65 | 2.77 | 1.35 | 2.69
15 | TCATATAGATAATACAGGTGAAAGTCGGCATCTA | 1.28 | 0.946 | 0.247 | 1.08 | 0.215 | 1.53 | 1.36 | 2.47 | 4.31 | 3.51
16 | ATCTCTTGGTAACCAAGTTCAGTGAATGCCGAAC | 0.478 | 1.31 | 0.59 | 1.22 | 0.681 | 0.472 | 0.0645 | 0.369 | -0.134 | 0.145
17 | TCTTGTAGATCAAAGGTTCAGAAAGCCGAAGCCT | 0.694 | 0.971 | 0.565 | 0.863 | 0.0761 | 2.17 | 3.23 | 5.21 | 4.26 | 5.21
18 | CCAGACCGGTGAAAGGTAACTCAGTCTGGTACGC | -0.0585 | 0.0819 | -0.526 | 0.182 | -0.601 | 2.13 | 2.61 | 4.02 | 1.71 | 3.56
19 | ATATGTAGGTTATCGGGTCATTTAGTTTGCGCAT | 3.57 | 3.18 | 2.41 | 3.28 | 1.19 | 4.9 | 7.59 | 6.1 | 3.69 | 5.91
20 | TCTTATAGGTAAACAGGTGAAAGTCCGTAAGTTA | 1.1 | 1.01 | 0.0286 | 0.875 | 0.307 | 2.34 | 2.7 | 3.52 | 4.06 | 3.86
21 | TCTATTAGTTGAAAGGCAACCGACGAGTCCGTTT | 0.518 | 0.929 | 0.254 | 0.901 | 0.728 | 1.12 | 0.475 | 2.96 | 4.06 | 3.42
22 | CCTACTGGGCCATTCAGAAGTCATTGATCATATG | -0.391 | -0.415 | -0.186 | -0.497 | -0.171 | 0.968 | 0.302 | 0.341 | -0.166 | -0.00895
23 | TCTCAAAGTTCAAAGGTAACGTAAGTATCCACAC | 6.76 | 6.41 | 5.13 | 4.82 | 2.02 | 5.43 | 4.77 | 5.77 | 5.16 | 5.6
24 | ACTTACGCGTCAACGAGGTTATAGCACGCGTATA | 0.0989 | 0.589 | -0.0981 | 0.964 | 0.0457 | 1.35 | 0.862 | 0.282 | 0.115 | 0.253
